Screens: PubChem, several laboratories
MT1-MMP txn act: MT1-MMP promoter reporter activation – cell-based, luciferase luminescence, primary screen; HT1080 MT1-MMP promoter luciferase reporter, overnight; active compounds read high; activation factor at 10 µM; actives 0.16% (n = 86,000); AID 750, 2007;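 active = activation factor of at least 2 for MT1-MMP transcription at 10 µM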
ERb SRC1 inh: inhibitors of ERβ-SRC1 coactivator interaction, primary screen, biochemical, TR-FRET, ERβ LBD, SRC-1 peptide. TR-FRET ER-beta LBD / SRC1-Cy5 peptide binding; receptor agonist-loaded with 1 µM estradiol. AID 633, 2007. inhibition, % at 25.6 µM. Estrogen receptor beta (Homo sapiens), Q92731. actives 1.3% (n = 86,000);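 active = compounds whose percent inhibition of the receptor-coactivator binding signal exceeds about 50% in the single-dose screen, limit read from the data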
Candida biofilm: clotrimazole potentiators killing Candida biofilms, primary screen, with clotrimazole, Alamar Blue | C. albicans biofilm + clotrimazole | inhibition, % at 6 µM | actives 0.14% (n = 85,000) | AID 834, 2007;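 active = inhibition above 20%; inactive = inhibition below 20%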;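 also: preformed 24 hr biofilms exposed to compound for 48 hr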
Smad3 FoxH1 inh: Smad3/FoxH1 peptide binding inhibitors, primary screen, biochemical, TR-FRET; Mothers against decapentaplegic homolog 3 (Homo sapiens), P84022; TR-FRET Smad3/Dy647-FoxH1 peptide binding, europium anti-His; inhibition, % at 25 µM; actives 0.29% (n = 88,000); AID 630, 2007;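 active = compounds that reduce the energy-transfer binding signal between the protein and its labelled peptide by more than half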
Target sequence (P84022 whole entry, looked up): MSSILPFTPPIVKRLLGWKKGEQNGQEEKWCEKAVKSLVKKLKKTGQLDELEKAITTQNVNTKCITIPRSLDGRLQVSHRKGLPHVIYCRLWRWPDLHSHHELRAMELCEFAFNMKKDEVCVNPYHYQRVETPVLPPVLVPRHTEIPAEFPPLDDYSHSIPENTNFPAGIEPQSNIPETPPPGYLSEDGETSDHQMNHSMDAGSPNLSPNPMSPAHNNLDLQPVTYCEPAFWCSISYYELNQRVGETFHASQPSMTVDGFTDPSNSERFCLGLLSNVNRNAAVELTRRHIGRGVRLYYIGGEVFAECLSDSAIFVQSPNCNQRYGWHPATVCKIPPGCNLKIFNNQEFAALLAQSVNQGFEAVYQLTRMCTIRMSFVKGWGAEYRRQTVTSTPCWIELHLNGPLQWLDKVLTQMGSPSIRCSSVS
ERa SRC1 inh: ERα–SRC-1 coactivator interaction inhibitors, primary screen, biochemical, TR-FRET, ERα LBD, estradiol-bound. Estrogen receptor (Homo sapiens), P03372. TR-FRET ER-alpha LBD / SRC-1 peptide. inhibition, % at 25.6 µM. actives 1.7% (n = 86,000); in the data active = inhibition above about 50%
ERa SRC1 pot: enhancers of ERα–SRC-1 coactivator binding, primary screen, biochemical, TR-FRET, ERα LBD, low estradiol; TR-FRET ERalpha-LBD/SRC-Cy5 coactivator binding, 2 h; 100 = basal binding, no effect; coactivator binding (% of control), % at 25.6 µM; actives 1.3% (n = 86,000); in the data active = activity above about 200%;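 also: binding measured in presence of low estradiol as agonist stimulus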
Of the large screens only hits and unclear results are named; the others gave an inactive call; [ ] = dose if it differs, or a comment. The list is not random: actives were taken first. Their share in the collection is about 3.8%.

N#Cc1c2n(c3c(=O)n(Cc4ccccc4Cl)cnc13)CCCCC2	none (no result: Candida biofilm)
CCC(C)(C)n1nnnc1C(c1cc2cc(C)cc(C)c2[nH]c1=O)N1CCN(Cc2ccc3c(c2)OCO3)CC1 (configuration not stated)	ERa SRC1 pot 227[fluorescence artefact?]
CCn1cc(C(=O)NC2CCc3ccccc32)c(=O)c2ccc(C)nc21 (configuration not stated)	ERa SRC1 pot 425[fluorescence artefact?]
O=C1CC[C@H](NC(=O)c2ccccc2)C(=O)N1	none (no result: MT1-MMP txn act, ERb SRC1 inh, Candida biofilm, ERa SRC1 inh, ERa SRC1 pot)
Cc1nnc(C)n1/N=C/c1ccccc1	none
N=C(N)SCc1cccc(-c2nc3ccccc3c(=O)o2)c1	none (no result: MT1-MMP txn act, ERb SRC1 inh, Candida biofilm, ERa SRC1 inh, ERa SRC1 pot)
COc1ccc2c(c1)[n+]([O-])c(/C(C)=N/NC(N)=S)c(C)[n+]2[O-]	Smad3 FoxH1 inh 66 (no result: MT1-MMP txn act, ERb SRC1 inh, Candida biofilm, ERa SRC1 inh, ERa SRC1 pot)
Oc1cc(CN2COc3ccccc32)c(O)cc1CNC1CCCCC1	Smad3 FoxH1 inh 74 (no result: MT1-MMP txn act, ERb SRC1 inh, Candida biofilm, ERa SRC1 inh, ERa SRC1 pot)
CC(C)Cn1c(=O)c(C(=O)Nc2cnccn2)c(O)c2ccccc21	none
C#CCn1c(=NC(=O)c2ccc(Br)s2)sc2cccc(OC)c21	ERa SRC1 inh 57[fluorescence artefact?], ERa SRC1 pot 333[fluorescence artefact?] (no result: MT1-MMP txn act)
OC[C@@H]1O[C@H](n2cnc3c(/C=C(\O)c4ccccc4)ncnc32)[C@H](O)[C@H]1O	none (no result: MT1-MMP txn act, ERb SRC1 inh, Candida biofilm, ERa SRC1 inh, ERa SRC1 pot)
O=C(Nc1cccnc1)c1cn(-c2ccccc2)nc1-c1cccs1	none
NC(N)=NC[C@H](N)C(=O)O	none (no result: MT1-MMP txn act, ERb SRC1 inh, Candida biofilm, ERa SRC1 inh, ERa SRC1 pot)
Cc1ccc(C(c2sc3nc(C)nn3c2O)N2CCN(c3ccccc3F)CC2)cc1 (configuration not stated)	ERb SRC1 inh 72[fluorescence artefact?] (no result: Candida biofilm)
CCN(C(=O)CN1CCCc2ccccc21)c1c(N)n(Cc2ccccc2)c(=O)[nH]c1=O	ERb SRC1 inh 80[fluorescence artefact?]
Cn1c(CSc2nc3ccccc3s2)nc2ccccc21	ERa SRC1 pot 282[fluorescence artefact?]
Cc1ccccc1C(=O)Nc1ccccc1	none
CCn1c(SCC(=O)Nc2ccc(NC(=O)c3ccco3)c(OC)c2)nc2ccccc2c1=O	ERa SRC1 inh 65
COc1ccc(OCC(=O)Nc2cc(-c3nn4c(C)nnc4s3)ccc2C)cc1	ERa SRC1 pot 276[fluorescence artefact?]
Cc1ccc(-n2c(SCC(N)=O)nnc2-c2cccnc2)c(C)c1	none
COc1ccc(-c2csc(NC(=O)C3CCCCN3S(=O)(=O)c3ccccc3)n2)cc1 (configuration not stated)	none
Nc1cc(S(N)(=O)=O)ccc1SSc1ccc(S(N)(=O)=O)cc1N	none (no result: MT1-MMP txn act, ERb SRC1 inh, Candida biofilm, ERa SRC1 inh, ERa SRC1 pot)
Cn1cc(SCC(N)=O)c2ccccc21	none (no result: MT1-MMP txn act)
c1ccc(C2=NN[C@@H]3c4ccccc4-c4ccccc4N3C2)cc1	none (no result: MT1-MMP txn act, ERb SRC1 inh, Candida biofilm, ERa SRC1 inh, ERa SRC1 pot)
O=C(CSc1nc2c(c(C(F)(F)F)n1)CCc1ccccc1-2)NCc1ccc(F)cc1	ERa SRC1 pot 229
c1ccc(-n2ncc3c2ncn2nc(-c4ccco4)nc32)cc1	ERa SRC1 pot 315[fluorescence artefact?]
COc1cc2c(cc1O)[C@@H](c1cc(O)c(O)c(OC)c1)[C@](O)(C(=O)O)[C@@H](CO)[C@@H]2O	none (no result: MT1-MMP txn act, ERb SRC1 inh, Candida biofilm, ERa SRC1 inh, ERa SRC1 pot)
COCCCNC(=O)c1cccn2c(=O)c3cc4ccccc4cc3nc12	none
NS(=O)(=O)c1ccc(N=Nc2c(O)c(C(=O)O)cc3ccccc23)cc1	none (no result: MT1-MMP txn act, ERb SRC1 inh, Candida biofilm, ERa SRC1 inh, ERa SRC1 pot)
O=C(COc1ccccc1)Nc1ccc(Cl)c(-c2nc3ncccc3o2)c1	ERa SRC1 inh 50, ERa SRC1 pot 226[fluorescence artefact?]
NNC(=O)[C@@H](O)[C@H](O)[C@H](O)CO	none (no result: MT1-MMP txn act, ERb SRC1 inh, Candida biofilm, ERa SRC1 inh, ERa SRC1 pot)
CSCCC1NC(=O)NC1=O (configuration not stated)	ERa SRC1 inh 62 (no result: Candida biofilm)
CCc1cc(C(=O)Nc2ccc(C)cc2Br)cs1	MT1-MMP txn act 2 (no result: Candida biofilm)
Cc1cc(C)c2nc(SCC(=O)N3CC(=O)Nc4ccccc43)c(C#N)cc2c1	ERa SRC1 pot 461[fluorescence artefact?]
CC(=O)c1cc(F)c(N2CCN(C(=O)COc3ccccc3F)CC2)cc1C	none
C=CCn1c(SCC(=O)Nc2ccc3c(c2)OCO3)nc2ccccc2c1=O	ERb SRC1 inh 98[fluorescence artefact?]
Cc1ccc(-n2c(SCc3cc(=O)n4ccsc4n3)nnc2-c2cccnc2)c(C)c1	ERb SRC1 inh 62, ERa SRC1 inh 75[fluorescence artefact?]
CCOC(=O)C1CCCN(C(=O)c2cc3ncc(Br)cn3n2)C1 (configuration not stated)	ERb SRC1 inh 60[fluorescence artefact?], ERa SRC1 inh 57
N=C(c1ccc2ccccc2c1)c1ccccc1Cc1ccccc1	none (no result: MT1-MMP txn act, ERb SRC1 inh, Candida biofilm, ERa SRC1 inh, ERa SRC1 pot)
CCn1cc(C(=O)O)c(=O)c2ccc(C)nc21	none
CC1CCC(O)([C@](C)(C(=O)O)c2ccccc2)CC1 (some centres not stated)	none (no result: MT1-MMP txn act, ERb SRC1 inh, Candida biofilm, ERa SRC1 inh, ERa SRC1 pot)
CCOc1ccc2[nH]c(=O)c(CN(Cc3ccc(F)cc3)C(=O)N3CCCC3)cc2c1	ERa SRC1 pot 331[fluorescence artefact?]
O=C(O)c1c(Cl)c(Cl)c(Cl)c(Cl)c1C(=O)Nc1ccc2cn[nH]c2c1	none (no result: MT1-MMP txn act, ERb SRC1 inh, Candida biofilm, ERa SRC1 inh, ERa SRC1 pot)
O=C1N=C(c2ccccc2)S/C1=C\c1cccs1	ERa SRC1 inh 57[fluorescence artefact?]
CCOc1cccc(=O)c2c(C)n(C)c(C)c12	none
CCOc1c(Cl)cc(CNCC(C)C)cc1OC	Candida biofilm 59
Cc1ccnc(NC(=O)c2c(O)c3ccccc3n(C)c2=O)c1	ERa SRC1 pot 345[fluorescence artefact?]
O=C(c1noc2c1CCCCC2)N1CCN(C(c2ccccc2)c2ccccc2)CC1	none
COc1ccc(CNC(=O)c2cc3c(=O)n4ccccc4nc3n(Cc3ccco3)c2=N)cc1	ERb SRC1 inh 57[fluorescence artefact?], ERa SRC1 inh 91[fluorescence artefact?]
Cc1ccc(CNC(=O)[C@H]2C[C@@H]2[C@H](NP(=O)(c2ccccc2)c2ccccc2)c2ccccc2)c(F)c1F	none (no result: ERb SRC1 inh, Candida biofilm, Smad3 FoxH1 inh, ERa SRC1 inh, ERa SRC1 pot)
O=C(c1ccco1)N1CCN(C(=O)c2ccc(Cn3cc(Br)cn3)o2)CC1	none
CCN(C(=O)CN1CCN(c2ccccc2OC)CC1)c1c(N)n(Cc2ccccc2)c(=O)[nH]c1=O	none
O=C(Nc1sc2c(c1C(=O)NCc1ccco1)CCCC2)c1ccc2c(c1)OCO2	ERb SRC1 inh 62[fluorescence artefact?]
Cc1cc(C2(c3cc(C)c(O)c(C(=O)O)c3)OS(=O)(=O)c3ccccc32)cc(C(=O)O)c1O	none (no result: MT1-MMP txn act, ERb SRC1 inh, Candida biofilm, ERa SRC1 inh, ERa SRC1 pot)
CCCCN(C(=O)NC(=O)Nc1cc(C)ccc1C)S(C)(=O)=O	ERb SRC1 inh 91[fluorescence artefact?]
Cc1ccc(OCC(=O)Nc2ccc(-c3nc4ncccc4o3)cc2)c(C)c1	ERa SRC1 inh 51[fluorescence artefact?]
CCN(CC)C1=CC(=O)OC12CCCCC2	ERb SRC1 inh 62
C/C=C(/C(=C/C)c1ccc(O)cc1)c1ccc(O)cc1	ERa SRC1 pot 741
O=C(COc1ccccc1)Nc1ccc2c(c1)nc1n2CCOC1	none
CCS(=O)(=O)N1Cc2ccccc2CC1C(=O)N1CCN(c2cccc(C)c2C)CC1 (configuration not stated)	ERb SRC1 inh 51, ERa SRC1 inh 80[fluorescence artefact?]
O=c1c2c(-c3ccco3)csc2nc(SCc2cn3cccnc3n2)n1-c1ccccc1	ERa SRC1 inh 67[fluorescence artefact?]
CCCCNCc1cc(Cl)c(OCCC)c(OCC)c1	none
